Results on 20 compounds are retold here after the supplement of paper PMC6135742.

Structures are written as SMILES. Structures can show the parent of a compound that is named as a salt. In all, about 2,600 compounds were measured (“total cell number (DAPI+ nuclei) relative to DMSO vehicle control”: median about -1.4, lowest 2% from about -23 on). This is one part of a sample in which the lowest values are shown more often than they occur.

This experiment has as its system jimpy (Plp1 jimpy) mouse iPSC-derived oligodendrocyte progenitor cells. The experiment is described as follows: total cell number (DAPI+ nuclei) relative to DMSO vehicle control (SDs above negative control mean); higher = more surviving cells. The following applies: 10 µM; 3 days.
Consider `CC(C)(CO)Cc1cc(C(C)(C)C)c(O)c(C(C)(C)C)c1`, for which the total cell number stood at 1.01.

The compound `COC(=O)C1=C(C)NC(C)=C(C(=O)OC(C)(C)CN(C)CCC(c2ccccc2)c2ccccc2)C1c1cccc([N+](=O)[O-])c1` (stereo not given) [Lercanidipine hydrochloride hemihydrate] displayed a total cell number of -8.91.

In turn, `CC(C)(NS(=O)(=O)c1ccc(Oc2ccc(F)cc2)cc1)C(=O)NO` yielded a total cell number of -2.86.

Compound `CC(N)(Cc1ccc(O)c(O)c1)C(=O)O` (racemic) [(±)-3-(3,4-dihydroxyphenyl)-2-methyl-DL-alanine] yielded a total cell number of -2.34.

Take `N=C(N)SCCN` [2-(2-Aminoethyl)isothiourea dihydrobromide]: the total cell number is -2.29.

In turn, `CCCCNc1ncc(-c2ccc(CN3CCOCC3)cn2)c(NC2CCC(O)CC2)n1` (stereo not given) registered a total cell number of -8.26.

Compound `O=C(Nc1c[nH]nc1-c1nc2ccc(CN3CCOCC3)cc2[nH]1)NC1CC1` displayed a total cell number of -22.6.

`O=C(NC1CCOCC1)c1ccc(-c2cc(-c3c[nH]nc3-c3ccccn3)ccn2)cc1`: the total cell number was -0.803.

For `O=C(O)Cn1nnc(-c2cc(N3CCC(Oc4cc(F)ccc4Br)CC3)no2)n1`, the total cell number came to 3.6.

Turning to `CC(C)N(CCCNC(=O)Nc1ccc(C(C)(C)C)cc1)C[C@H]1O[C@@H](n2cc(Br)c3c(N)ncnc32)[C@H](O)[C@@H]1O`, the total cell number was -7.77.

Compound `COC(=O)c1ccc2c(c1)NC(=O)/C2=C(\Nc1ccc(N(C)C(=O)CN2CCN(C)CC2)cc1)c1ccccc1` [Nintedanib (BIBF 1120)] returned a total cell number of -23.

In turn, `CCS(=O)(=O)Nc1ccc2c(c1)/C(=C(/Nc1ccc(CN3CCCCC3)cc1)c1ccccc1)C(=O)N2` [Hesperadin] registered a total cell number of -17.7.

The compound `CN(C)Cc1cccc(N/C(=C2\C(=O)Nc3cc(C(N)=O)ccc32)c2ccccc2)c1` displayed a total cell number of -14.3.

Turning to `C[C@@H]1O[C@@H](OC[C@H]2O[C@@H](Oc3c(-c4ccc(O)c(O)c4)oc4cc(O)cc(O)c4c3=O)[C@H](O)[C@@H](O)[C@@H]2O)[C@H](O)[C@H](O)[C@H]1O` [Rutin], the total cell number was -0.749.

The compound `CCCNS(=O)(=O)Nc1ncnc(OCCOc2ncc(Br)cn2)c1-c1ccc(Br)cc1` [Macitentan] registered a total cell number of -0.584.

`CC(C)[C@H](NC(=O)c1ccc2ccccc2n1)C(=O)N[C@@H](CC(=O)O)C(=O)COc1c(F)cccc1F`: the total cell number worked out at 15.6.

Regarding `CC(C)C[C@H](NC(=O)[C@H](Cc1ccccc1)NC(=O)c1cnccn1)B(O)O` [Bortezomib (PS-341)], the total cell number is -20.2.

For `CC(C)C[C@H](NC(=O)[C@@H](NC(=O)c1cccc(-c2ccccc2)n1)[C@@H](C)O)B(O)O`, the total cell number was -22.6.

For `C=CC(N)CCC(=O)O` (racemic) [(±)-gamma-Vinyl GABA], the total cell number was -0.562.

Regarding `COc1ccc(C2CC(=O)c3c(O)cc(OC4OC(COC5OC(C)C(O)C(O)C5O)C(O)C(O)C4O)cc3O2)cc1OC` (stereo not given) [Methyl-Hesperidin], the total cell number is -1.13.
